Source: PubChem (National Center for Advancing Translational Sciences (NCATS))
Rows were chosen to be rich in hits. Some 7.5% of all compounds tested hit in one or more screens of this group.
Rab9 prom act – activates the Rab9 promoter; Huh7 Rab9 promoter-luciferase reporter, luminescence, 24 h; 320,000 compounds, 2.8% hits; Potency, µM (highest dose often 9.22 µM), actives largely listed as activators; note: nearly all actives have a fitted effect of over 60% in size
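Stable Rab9-luc Huh7, 1500 cells/well, 2 h settle; cmpd in DMSO, 24 h, 37 °C/5% CO2; luciferase reagent 10 min RT; luminescence.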
NPC1 promoter act – NPC1 promoter activation | Huh7 NPC1 promoter luciferase reporter, 24 h | 320,000 compounds, 2.4% hits | Potency, µM (doses to about 9.22 µM), usual class: activators; note: nearly all actives have a fitted effect of over 60% in size
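Luminescence read-out of NPC1 promoter-driven luciferase in stably transfected Huh7 cells; compounds delivered in DMSO and left 24 h at 37C, 5% CO2, qHTS titration format.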
FLuc modulator – firefly luciferase modulation, counter-screen for miR-21 project. purified FLuc, Km substrates, luminescence inhibition. 360,000 compounds, 6.9% hits. Potency, µM (titrated, usually from 57.5 µM), most hits filed as inhibitors. P08659; note: nearly all actives have a fitted effect of over 55% in size
Target sequence (P08659 whole entry, looked up): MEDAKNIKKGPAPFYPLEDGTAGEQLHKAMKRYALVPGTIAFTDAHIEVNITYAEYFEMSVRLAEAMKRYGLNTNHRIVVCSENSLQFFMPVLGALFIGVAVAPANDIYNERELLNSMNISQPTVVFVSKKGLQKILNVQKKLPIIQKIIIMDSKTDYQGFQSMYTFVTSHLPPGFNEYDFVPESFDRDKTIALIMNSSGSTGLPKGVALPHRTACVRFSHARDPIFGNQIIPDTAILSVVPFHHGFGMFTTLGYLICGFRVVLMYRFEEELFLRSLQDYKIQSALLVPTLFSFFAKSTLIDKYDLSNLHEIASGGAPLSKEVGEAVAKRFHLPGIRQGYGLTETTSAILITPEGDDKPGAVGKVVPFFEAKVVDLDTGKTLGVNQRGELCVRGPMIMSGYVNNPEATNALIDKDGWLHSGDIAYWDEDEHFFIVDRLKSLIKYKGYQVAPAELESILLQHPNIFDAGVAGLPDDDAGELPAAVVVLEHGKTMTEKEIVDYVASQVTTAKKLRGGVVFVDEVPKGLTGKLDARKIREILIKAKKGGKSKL
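Purified P. pyralis luciferase, 10 nM final, with Km-level 10 uM D-luciferin and 10 uM ATP in 50 mM Tris acetate pH 7.5, 10 mM Mg acetate, 0.01% Tween-20, 0.05% BSA; 6-point qHTS titration about 60 µM downward; luminescence read.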
SMN2 splice up – enhancers of SMN2 splice variant expression. Potency, µM (top dose mostly 46.1 µM), most hits filed as activators. HEK293 SMN2-luciferase splicing reporter, luminescence, 30-36 h. 210,000 compounds, 2.8% hits; note: nearly all actives have a fitted effect of over 55% in size
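HEK293 cells carry an SMN2 […]–luciferase reporter in which exon 7 inclusion puts luciferase in frame. Cells were plated 10-12 h before compound addition, then incubated 30-36 h at 37C. ONE-Glo luminescence was read; sodium butyrate at 4.5 mM final served as control.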
ELG1 genotox – induces genotoxicity in HEK293T cells with luciferase-tagged ELG1; HEK293T ELG1-luciferase reporter, luminescence, 16 h; Potency, µM (series often up to 46 µM), actives largely listed as activators; 330,000 compounds, 1.3% hits; note: nearly all actives have a fitted effect of over 60% in size
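After overnight (16 hr) compound treatment at 37 °C, ELG1-luciferase HEK293T cells were lysed with ONE-Glo; luminescence quantified 30 min later at room temperature.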
Numbers stand for hits. Calls come from the whole dose curve; as a rule, active = well fitted curve in the direction sought with a large enough effect; inconclusive = small, poorly fitted or top-dose-only effect, or another doubt; inactive = no such curve, though single readings can be large; an effect the other way counts as inactive or inconclusive.

How did Cc1nc(NC(=O)c2oc3ccccc3c2C)sc1C(=O)N(C)C do in these assays?
Rab9 prom act: 2.82µM; NPC1 promoter act: inconclusive; FLuc modulator: 10.7µM; SMN2 splice up: 10µM; ELG1 genotox: inconclusive

Results for O=C1/C(=C\c2ccc(O)c(O)c2)N=C2CCCCCN12 ?
Rab9 prom act: inactive; NPC1 promoter act: inactive; FLuc modulator: 19µM; ELG1 genotox: inconclusive

Results for Cc1cc(NC(=O)CCC(=O)N(Cc2cccs2)C(C)(C)C(=O)NC2CCCCC2)no1 ?
Rab9 prom act: inactive; NPC1 promoter act: inactive; FLuc modulator: inactive; ELG1 genotox: inactive

What do the screens show for `Cc1ccc2c(c1)C1CN(C)CCC1N2C(=O)c1ccc(Cl)c(S(=O)(=O)N2CCOCC2)c1` (stereo not given)?
Rab9 prom act: inactive; NPC1 promoter act: inactive; FLuc modulator: inactive; SMN2 splice up: inactive; ELG1 genotox: inactive

How did Cc1ccc(-n2ncc3c(NNC(=O)c4ccco4)ncnc32)cc1Cl do in these assays?
Rab9 prom act: inactive; NPC1 promoter act: inactive; FLuc modulator: 8.5µM; ELG1 genotox: inconclusive

Results for COc1ccc2oc(-c3ccc(C)c(NC(=O)COc4cc(C)cc(C)c4)c3)nc2c1 ?
FLuc modulator: inactive; SMN2 splice up: inactive

How did CC1CCCC2(C1)NC(=S)N(c1ccccc1)N2 (stereo not given) do in these assays?
Rab9 prom act: inactive; NPC1 promoter act: inactive; FLuc modulator: inactive; SMN2 splice up: inactive; ELG1 genotox: inactive

How did COc1ccc(-c2nsc(NC(=O)c3ccccc3Br)n2)cc1 do in these assays?
FLuc modulator: 17µM; SMN2 splice up: inactive

What do the screens show for `Cc1ccc(/C(N)=N/OC(=O)c2ccc(F)cc2)cc1`?
Rab9 prom act: inactive; NPC1 promoter act: inactive; FLuc modulator: 4.78µM; SMN2 splice up: inconclusive; ELG1 genotox: 10.3µM

How did CC1Sc2ccc(C(=O)OCc3ccccc3Cl)cc2NC1=O (stereo not given) do in these assays?
Rab9 prom act: 1µM; NPC1 promoter act: 2.24µM; FLuc modulator: 2.13µM; ELG1 genotox: inconclusive

What do the screens show for `CCOC(=O)c1cc(/C(C)=N/OC(=O)c2ccc(Cl)cc2)on1`?
Rab9 prom act: inactive; NPC1 promoter act: inactive; FLuc modulator: inactive; ELG1 genotox: inactive

What do the screens show for `COc1cccc(/C=C/C(=O)NNC(=O)c2ccncc2)c1`?
Rab9 prom act: inactive; NPC1 promoter act: inactive; FLuc modulator: inconclusive; ELG1 genotox: inactive

How did O=C(OCC(=O)N1CCN(C(=O)c2ccco2)CC1)c1cc(-c2ccc(Cl)c(Cl)c2Cl)nc2ccccc12 do in these assays?
Rab9 prom act: inactive; NPC1 promoter act: inactive; FLuc modulator: inactive; SMN2 splice up: inactive; ELG1 genotox: inactive

What do the screens show for `Cc1cc2nc(-c3cccc(NC(=O)CSc4ccc(Cl)cc4)c3)oc2cc1C`?
FLuc modulator: 1.9µM; SMN2 splice up: inactive

What do the screens show for `O=C(/C=C/c1ccco1)c1cccnc1`?
Rab9 prom act: inactive; NPC1 promoter act: inactive; FLuc modulator: inactive; ELG1 genotox: inactive

How did CC(NC(=O)CN1CCN(S(=O)(=O)c2ccc(Br)cc2)CC1)c1ccccc1 (stereo not given) do in these assays?
Rab9 prom act: inactive; NPC1 promoter act: inactive; FLuc modulator: inactive; ELG1 genotox: inactive

What do the screens show for `O=C(c1ccc(Cl)cc1)c1ccc(OCC(=O)N2CCOCC2)cc1`?
Rab9 prom act: inactive; NPC1 promoter act: inactive; FLuc modulator: inactive; SMN2 splice up: inactive; ELG1 genotox: inactive

How did O=C(NNc1ccc([N+](=O)[O-])cc1)C1CC1c1ccccc1 (stereo not given) do in these assays?
Rab9 prom act: inactive; NPC1 promoter act: inactive; FLuc modulator: inactive; SMN2 splice up: inactive; ELG1 genotox: inactive

Results for Cc1cc(Cl)c2oc(C(=O)N(C)C3CCOC3)c(C)c2c1 (stereo not given) ?
Rab9 prom act: 4µM; NPC1 promoter act: inconclusive; FLuc modulator: 21µM; ELG1 genotox: inconclusive

How did COc1ccc(NC(=S)NC(=O)CC(C)C)c(OC)c1 do in these assays?
Rab9 prom act: inactive; NPC1 promoter act: inactive; FLuc modulator: 13µM; SMN2 splice up: inactive; ELG1 genotox: inactive

What do the screens show for `CCCCCc1ccc(-c2cn(Cc3ccc(C)cc3)nn2)cc1`?
Rab9 prom act: 3.5µM; NPC1 promoter act: inconclusive; FLuc modulator: inconclusive; ELG1 genotox: inactive

What do the screens show for `Cc1ccc(C2=N/C(=C/N3CCOCC3)C(=O)O2)cc1`?
Rab9 prom act: 3.5µM; NPC1 promoter act: inconclusive; FLuc modulator: 12µM; SMN2 splice up: 11µM; ELG1 genotox: 16µM

Results for Cc1c(Nc2nc(-c3cccc([N+](=O)[O-])c3)cs2)c(=O)n(-c2ccccc2)n1C ?
Rab9 prom act: inactive; NPC1 promoter act: inactive; FLuc modulator: inactive; ELG1 genotox: inactive

Results for COc1cccc(/C=N\NC(=O)Cn2nnc3ccccc32)c1O ?
Rab9 prom act: inactive; NPC1 promoter act: inactive; FLuc modulator: 16.9µM; ELG1 genotox: inconclusive

How did O=C(OCC(=O)N1CCN(C(=O)c2ccco2)CC1)c1cc(-c2ccco2)nc2ccccc12 do in these assays?
Rab9 prom act: inactive; NPC1 promoter act: inactive; FLuc modulator: 15µM; SMN2 splice up: inactive; ELG1 genotox: inactive
